TEAD-YAP block: TEAD-YAP interaction inhibition. HEK-TIYL cells, TEAD-Gal4/YAP UAS-luciferase luminescence. inhibition, % at 9.12 µM. 1.4% of 640,000 active. AID 1259422; in the data active = inhibition above about 32%;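 also: 0% = median of test compound wells and 100% = reference inhibitor wells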
FBW7 activator: activators of human E3 ligase FBW7; Q969H0; normalized activity (activation), % at 26.1 µM; 0.13% of 650,000 active; AlphaScreen FBW7–phospho-cyclin E peptide binding, activator screen; in the data active = normalized activity above about 1.9%;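 also: purified mutant Fbw7 with reduced substrate affinity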
MITF inh: blocks human microphthalmia-associated transcription factor. O75030. AlphaScreen MITF homodimerization, bead proximity signal. inhibition, % at 2.6 µM. 0.91% of 650,000 active; in the data active = inhibition above about 50%;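 also: 0% = vehicle wells with protein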
GPR151 ag: activators of human GPR151. AID 1508602. Q8TDV0. 1% of 650,000 active. PathHunter beta-arrestin GPR151 cells, luminescence. activation, % at 11.2 µM; in the data active = activation above about 4.9%;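 also: 0% = median of compound wells and 100% = cells with positive control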
* hit, by the source's call. The list is not random: actives were taken first. Their share in the collection is about 3.5%.

SMILES	TEAD-YAP block	FBW7 activator	MITF inh	GPR151 ag
Cc1cccc(Cn2c(NCCN(C)C)nc3c2c(=O)[nH]c(=O)n3C)c1	6	0	5	1
CCc1ccccc1NC(=O)CSc1nc2nc(C)c(Cc3ccc(F)cc3Cl)c(C)n2n1	8	0	-13	0
CC(=O)c1cccc(-c2nc(NCCc3ccc(O)cc3)c3ncn(-c4ccsc4)c3n2)c1	82*	0	7	2
CCc1ccccc1N(C)C(=O)CNC(=O)Cn1cnc2sc3c(c2c1=O)CCCC3	7	0	8	0
Cc1ncn(-c2ccc(Nc3ncc4cccc(-c5cccc(F)c5)c4n3)cc2)n1	0	0	12	-1
O=c1nc2n(-c3ccc(Cl)c(Cl)c3)c3ccccc3cc-2c(=O)[nH]1	-2	0	0	0
Cc1c(Cl)cccc1NC(=O)C(=S)N1CCOCC1	5	0	0	0
O=C(COc1ccc(Cl)cc1)NCCSc1ccccn1	-13	2.6*	0	1
COC(=O)c1ccc(N2CCCC2)c(NS(=O)(=O)c2ccc(C)cc2)c1	41*	1	6	-1
CC(C)c1cc(C(=O)NCCc2ccccc2)nn1-c1nc2ccccc2s1	44*	0	2	0
Cc1cc(Nc2ccc3c(c2)OCO3)nc(Nc2nccc3ccccc23)n1	35*	0	2	0
Cc1ccccc1-c1nc2cc(NC(=O)C(C)C)ccc2o1	66*	0	4	1
N#Cc1cc(-c2ccnc(Nc3ccc(N4CCNCC4)cc3)n2)cc(N2CCOCC2)c1	32*	-1	-3	0
CCSc1nnc(NC(=O)c2cc(Cl)ccc2Cl)s1	3	0	2	-1

Assay outcomes as filed in PubChem.
